From PubChem BioAssay AID2018 (Sanford-Burnham Center for Chemical Genomics, 2009)
Hit rate of the full screen: of about 1,200 compounds, about 600 (50%) were called active. No stated cut-off is given here; in the data, active means inhibition above about 42%; inactive means the rest. The set was probably picked from earlier hits. The list shows a part of the results. Entries with a potency or affinity are not part of this list.

Target: SUMO-conjugating enzyme UBC9 (Homo sapiens) (UniProt P63279)
Sequence (P63279 whole entry, looked up): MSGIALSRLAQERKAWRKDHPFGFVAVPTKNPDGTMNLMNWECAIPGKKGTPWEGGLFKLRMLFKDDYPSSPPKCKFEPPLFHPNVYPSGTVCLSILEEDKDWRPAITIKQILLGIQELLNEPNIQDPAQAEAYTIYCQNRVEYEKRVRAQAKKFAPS
Experiment: blockers of UBC9-mediated SUMO conjugation – biochemical, AlphaScreen, SUMOylation inhibitor project, confirmation (AID 2018)
Settings: AlphaScreen in vitro SUMOylation assay; at 35 µM; stronger effect = higher value

inhibition, active:
O=C1C2C3C=CC(C3)C2C(=O)N1CNc1ccc(O)cc1 (stereo not drawn) 92.9%, CN1CCc2cc3c(c4c2[C@H]1[C@H](O)c1ccccc1-4)OCO3 74%, CCOCCCNC1=C(Cl)C(=O)c2ccccc2C1=O 90.1%, Cc1nc2ccccc2c(=O)n1/N=C/c1ccc(O)c(O)c1O 81.7%, Cc1cc2oc(C(=O)Nc3ccc(S(=O)(=O)Nc4nccs4)cc3)cc(=O)c2cc1Cl 75%, O=C(N/N=C/c1ccc(-c2ccc(Cl)c(C(=O)O)c2)o1)c1cc2c(ccc3ccccc32)o1 102%, NN1C(=O)/C(=C\c2ccco2)SC1=S 56%, Cc1c(Br)c(O)c(Br)c2sc(=O)oc12 49.6%, O=[N+]([O-])c1c(NCCCO)cc(Sc2ccc(Cl)cc2)c2nonc12 42.6%, O=C1C=C(N(CCO)Cc2ccccc2)c2ccccc2C1=O 101%, O=[N+]([O-])c1ccc(C=Nc2cccc3ccccc23)s1 82.6%, Cc1[nH][nH]c(=O)c1C(c1c(C)[nH][nH]c1=O)c1cn(C)c2ccccc12 102%, COc1cccc(C(=O)Nc2cccc(C(=O)NC3=NN(c4c(Cl)cc(Cl)cc4Cl)C(=O)C3)c2)c1 101%, COc1ccc(S(=O)(=O)C(C#N)c2nc3ccccc3nc2N2CCCCC2)cc1 (stereo not drawn) 42.8%, O=C(CCCN1C(=O)/C(=C/c2ccco2)SC1=S)Nc1ccccc1C(=O)O 76.9%, CC1=NN(c2ccccc2)C(=O)/C1=C\c1ccc(Br)s1 75%, Oc1cccc(C=NCc2ccccc2)c1O 51.5%, Cc1ccc(C2Nc3cccc4cccc(c34)N2)s1 71.9%, O=C(O)CSc1cc(C(=O)c2ccccc2O)cn2c(=O)c3c(-c4ccccc4)csc3nc12 99.2%, COc1ccc(-c2csc(CCN3N=C(C)CC3=O)n2)cc1 53.9%, CC(C)c1ccc(S(=O)(=O)/N=C2/C=CC(=O)c3ccccc32)cc1 102%, CCOc1ccc(NC(=S)Nc2ccc3nsnc3c2)cc1 101%, Cc1c(C(=O)O)cccc1-c1ccc(/C=C2\SC(=O)NC2=O)o1 48.8%, [O-]/C(=C(\C(=S)Nc1cccc2ccccc12)[n+]1ccccc1)c1ccc(Cl)s1 53.6%, CCn1c(NC(=O)c2ccccc2)nc2ccccc21 73%, CN(C)c1cccc2c(S(=O)(=O)Nc3ccccn3)cccc12 69.7%, COCCNC(=O)Nc1ccc2nc(-c3ccco3)c(-c3ccco3)nc2c1 102%, CCc1ccc(OCC(=O)N/N=C2\CC(=O)c3ccccc32)cc1 100%, Nc1nnc(-c2cc3c(ccc4ccccc43)oc2=O)s1 46.1%, CCc1ccc2c(c1)C(NC(C)=O)C(=O)N2CCN1CCOCC1 (stereo not drawn) 96.7%, O=C1CC(c2ccco2)CC(O)=C1C=Nc1cc(Cl)ccc1O (stereo not drawn) 54.5%, S=C(Nc1ccc(Cl)cc1)Nc1cccc2cnccc12 42.2%, O=C(N/N=C/c1ccccc1)c1ccc(CN2C(=O)c3cccc4cccc2c34)cc1 51.5%, O=C(O)COc1ccccc1C(Nc1cccnc1)c1cc(Cl)c2cccnc2c1O (stereo not drawn) 102%, Cc1cccc(C(=O)NC2C(=O)NNC2c2ccc(Cl)cc2)c1 (stereo not drawn) 69.8%, CC1=NN(c2ccc(Cl)cc2)C(=O)C1C(c1ccccc1O)c1c(C)[nH]n(-c2ccc(Cl)cc2)c1=O (stereo not drawn) 82.4%, Cc1ccoc1C(=O)NCCCNC(=O)c1occc1C 56.7%, COC(=O)c1ccccc1-c1ccc(C(c2c(C)[nH][nH]c2=O)c2c(C)[nH][nH]c2=O)o1 88.2%, COc1cc(CNc2ccc(O)cc2)cc(Br)c1OCc1ccccc1 89.1%, CC(C)=CCC1=C(OCC(=O)O)C(=O)c2ccccc2C1=O 99.7%

inhibition, inactive:
CCN(C(=S)Nc1cc(S(=O)(=O)N2CCOCC2)ccc1Cl)c1cccc2ccccc12 11.1%, Cc1ccc(-c2nc3cc(N)ccc3o2)cc1 11.5%, CC(=O)c1cccc(NC(=S)Nc2cccc3ccccc23)c1 -7.4%, CCOc1cc(NC(=S)NCc2ccco2)c(OCC)cc1NC(=O)CC -0.7%, CC(C)CC(=O)Nc1ccc(C(=O)Cn2nc(C(=O)O)c3ccccc3c2=O)cc1 36%, C=CCNc1nc(NCc2ccccc2)c(C#N)c2c1CN(C)CC2 36.6%, NC(=O)c1sc2nc(-c3ccco3)ccc2c1N 20%, Cc1nc2ccc(NC(=O)NCc3ccco3)cc2s1 -8.1%, C=CCOc1c(Cl)cc(CNc2ccc3[nH]c(=O)[nH]c3c2)cc1OC 41.5%, CN(C)C=Nc1ccc2nc3c(cc2c1)[nH]c1ccccc13 20.5%, CC(=O)c1ccc2cccc3c2c1N=CN3C 13.7%, COc1ccc(Cn2c(C)c(C)c(C#N)c2NC(=O)Nc2ccc(F)cc2)cc1 -26.7%, CCC(NC(=O)Cc1c(C)c2c(cc(C)c3c(C)c(C)oc32)oc1=O)C(=O)O (stereo not drawn) 26.9%, CC1CCCCC1NC(=O)c1cc2c(=O)n3ccccc3nc2n1C (stereo not drawn) -8.7%, O=c1c2cc(N3CCOCC3)ccc2[nH]c(=S)n1CC1CCCO1 (stereo not drawn) -2.6%, O=C(O)c1cc(Cl)c(Cl)cc1C(=O)Nc1cccc2ncccc12 9.9%, O=C1CC(c2ccco2)CC(O)=C1C=NCC1NCCc2ccccc21 (stereo not drawn) 18.6%, O=c1c2ccccc2oc2cc(NCCCN3CCOCC3)ccc12 -1.4%, Oc1ccc(NC(=S)Nc2ccc(O)cc2)cc1 19.5%, CCn1c2ccccc2c2c3ncc4cccn4c3ccc21 -74.8%, Cc1cc(=O)[nH]c(SCC(=O)Nc2cccc(C(F)(F)F)c2)n1 -20.9%, O=C(Nc1cccnc1)c1cc2cc(Br)ccc2oc1=O 34.9%, COc1cccc(NC(=S)Nc2cccc3ccccc23)c1 30.7%, Cc1ccc(C)c(NC(=S)Nc2cccc3cnccc23)c1 16.2%, CN1C(=O)c2cccc3c(S(=O)(=O)NCc4ccco4)ccc1c23 5%, COc1ccc2oc(=O)c(C(=O)NCC3CCCO3)cc2c1 (stereo not drawn) -13.9%, CC(=O)Oc1ccc2c(C)c(CC(C)O)c(=O)oc2c1 (stereo not drawn) -6.6%, Cc1cccn2c(=O)c3cc(C#N)c(=NC(=O)c4ccco4)n(Cc4ccco4)c3nc12 25.4%, O=c1[nH]nc(CNc2ccc(O)cc2)c2ccccc12 9.6%, COc1ccc(C2C(C(C)=O)=C(O)C(=O)N2C)c(OC)c1 (stereo not drawn) -14.2%, O=C(NCc1ccccc1)Nc1cccn(Cc2ccccc2F)c1=O -5%, Cc1ccc(C(=O)c2c3ccc(N)cc3nn2CCC(N)=O)cc1 38.2%, CCCNC(=O)c1ccc2c(=O)c(O)c(-c3ccsc3)[nH]c2c1 16.3%, O=C(CNc1cccc2ccccc12)N/N=C/c1ccc([N+](=O)[O-])cc1 -19.8%, COc1c(C)oc2cc(O)ccc2c1=O 3.3%, CCOC(=O)Cn1c2ccc(OC)cc2c2nc3ccccc3nc21 38.7%, COc1cccc(OC)c1C(=O)N1CCNCC1 -1.1%, CC(C)c1onc(C(=O)N2CCC(C(N)=O)CC2)c1[N+](=O)[O-] -13.8%, Cc1nnc(N/N=C\c2ccc(-c3ccccc3[N+](=O)[O-])o2)n1N -4.6%, Cc1ccc(C)n1-c1nccc(-c2cccs2)n1 21.2%, C=CCN1C(=O)N(CC=C)c2cccc3cccc1c23 -10.4%, COc1ccc(-c2cc(=O)[nH][nH]2)cc1 27.6%, COc1ccc(O)c(C(c2c(C)[nH][nH]c2=O)c2c(C)[nH][nH]c2=O)c1 17.7%, CCCCCCCC1(C)NC(=O)N(CC(=O)Nc2cc(C)on2)C1=O (stereo not drawn) 2.5%, NC(=O)CC(NC(=O)Cc1ccc(Br)cc1)c1ccc(NCCOc2ccccc2)c([N+](=O)[O-])c1 (stereo not drawn) 10.7%, Cn1c2ccc(Cl)cc2c2nc3ccccc3nc21 4.7%, O=C(O)c1ccc(C(=O)Nc2cccc3ccccc23)c(C(=O)O)c1 12.5%, COc1cc(/C=C2\C(=O)N(CCC#N)N=C2C)ccc1OCC(=O)Nc1ccccc1 12.4%, Cc1cc(NC(=O)CSc2nnc(Nc3ccccc3C)s2)no1 25.7%, COc1ccc(CNC(=O)c2c(N)n(CCCN3CCOCC3)c3nc4ccccc4nc23)cc1 3.3%, O=C(CSc1ncccn1)NCc1ccc2c(c1)OCO2 -9.4%, CC1OC(Nc2cccc3ccccc23)C(O)C(O)C1O (stereo not drawn) 38.7%, O=[N+]([O-])c1c(NCCO)cc(N2CCC3(CC2)OCCO3)c2nonc12 8.2%, CCc1cc2c(=O)c(Oc3ccccc3F)c(C)oc2c(CN(C)C)c1O -4.3%, N#Cc1c(N2CCN(c3ccc(F)cc3)CC2)nc(N)c2c(N)nc3c(c12)CC(=O)N3C1CC1 37.6%, O=c1c(=Nc2ccccc2O)c(=O)c2ccccc12 9.9%, CCOC(=O)c1c(-c2ccccc2)oc2ccc(OC(C)C(=O)O)cc12 (stereo not drawn) -14%, Cc1ccc(-c2cc(-c3ccccc3O)nc(N/N=C/c3cccnc3)n2)cc1 23%
